# According to ChEMBL document CHEMBL3988442, “University of Dundee, Small-Polar-MMV Screening Library” (2021):
# For some assays here: Potency and affinity values are given separately.
# Tests used:
# Parameters in all cases: scale not given: direction of the effect not stated beside the values
# [1] = biological target: Protein translocase subunit SecA (Escherichia coli (strain K12)) (UniProt P10408); assay: Assay to Identify E. coli SecA ATPase Inhibitors; format: functional; conditions: 30 µM
# Protein translocase subunit SecA (Escherichia coli (strain K12)), sequence (P10408 whole entry): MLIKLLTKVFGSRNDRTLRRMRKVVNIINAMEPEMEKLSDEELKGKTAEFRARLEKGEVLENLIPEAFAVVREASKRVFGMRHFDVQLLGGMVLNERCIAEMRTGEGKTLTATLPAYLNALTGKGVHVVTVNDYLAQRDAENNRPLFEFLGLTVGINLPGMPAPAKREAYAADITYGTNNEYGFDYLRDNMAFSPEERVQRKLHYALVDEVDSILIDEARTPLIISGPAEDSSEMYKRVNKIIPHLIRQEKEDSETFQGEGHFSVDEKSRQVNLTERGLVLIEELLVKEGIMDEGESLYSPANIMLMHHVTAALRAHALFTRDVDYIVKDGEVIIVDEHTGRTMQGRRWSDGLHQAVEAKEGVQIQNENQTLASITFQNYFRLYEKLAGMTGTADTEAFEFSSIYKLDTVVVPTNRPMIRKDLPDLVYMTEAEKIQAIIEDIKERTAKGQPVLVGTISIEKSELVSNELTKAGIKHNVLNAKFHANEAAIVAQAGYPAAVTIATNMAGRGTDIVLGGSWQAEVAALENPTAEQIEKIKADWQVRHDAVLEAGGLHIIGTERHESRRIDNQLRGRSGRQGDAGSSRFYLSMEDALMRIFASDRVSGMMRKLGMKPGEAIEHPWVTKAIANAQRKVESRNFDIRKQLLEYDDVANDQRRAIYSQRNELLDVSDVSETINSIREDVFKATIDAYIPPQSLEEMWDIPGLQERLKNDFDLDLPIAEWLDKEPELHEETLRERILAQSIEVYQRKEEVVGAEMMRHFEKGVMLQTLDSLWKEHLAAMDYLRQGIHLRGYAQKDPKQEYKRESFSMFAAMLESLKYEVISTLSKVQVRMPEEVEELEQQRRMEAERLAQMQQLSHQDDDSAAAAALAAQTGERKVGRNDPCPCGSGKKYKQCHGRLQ
# [2] = biological target: T1, Ubiquitin-activating enzyme e1, putative (Leishmania donovani (strain BPK282A1)) (UniProt E9BSI1); assay: Leishmania donovani Ubiquitin Activating Enzyme (LdE1); format: functional; conditions: 30 µM
# T1 sequence (whole entry): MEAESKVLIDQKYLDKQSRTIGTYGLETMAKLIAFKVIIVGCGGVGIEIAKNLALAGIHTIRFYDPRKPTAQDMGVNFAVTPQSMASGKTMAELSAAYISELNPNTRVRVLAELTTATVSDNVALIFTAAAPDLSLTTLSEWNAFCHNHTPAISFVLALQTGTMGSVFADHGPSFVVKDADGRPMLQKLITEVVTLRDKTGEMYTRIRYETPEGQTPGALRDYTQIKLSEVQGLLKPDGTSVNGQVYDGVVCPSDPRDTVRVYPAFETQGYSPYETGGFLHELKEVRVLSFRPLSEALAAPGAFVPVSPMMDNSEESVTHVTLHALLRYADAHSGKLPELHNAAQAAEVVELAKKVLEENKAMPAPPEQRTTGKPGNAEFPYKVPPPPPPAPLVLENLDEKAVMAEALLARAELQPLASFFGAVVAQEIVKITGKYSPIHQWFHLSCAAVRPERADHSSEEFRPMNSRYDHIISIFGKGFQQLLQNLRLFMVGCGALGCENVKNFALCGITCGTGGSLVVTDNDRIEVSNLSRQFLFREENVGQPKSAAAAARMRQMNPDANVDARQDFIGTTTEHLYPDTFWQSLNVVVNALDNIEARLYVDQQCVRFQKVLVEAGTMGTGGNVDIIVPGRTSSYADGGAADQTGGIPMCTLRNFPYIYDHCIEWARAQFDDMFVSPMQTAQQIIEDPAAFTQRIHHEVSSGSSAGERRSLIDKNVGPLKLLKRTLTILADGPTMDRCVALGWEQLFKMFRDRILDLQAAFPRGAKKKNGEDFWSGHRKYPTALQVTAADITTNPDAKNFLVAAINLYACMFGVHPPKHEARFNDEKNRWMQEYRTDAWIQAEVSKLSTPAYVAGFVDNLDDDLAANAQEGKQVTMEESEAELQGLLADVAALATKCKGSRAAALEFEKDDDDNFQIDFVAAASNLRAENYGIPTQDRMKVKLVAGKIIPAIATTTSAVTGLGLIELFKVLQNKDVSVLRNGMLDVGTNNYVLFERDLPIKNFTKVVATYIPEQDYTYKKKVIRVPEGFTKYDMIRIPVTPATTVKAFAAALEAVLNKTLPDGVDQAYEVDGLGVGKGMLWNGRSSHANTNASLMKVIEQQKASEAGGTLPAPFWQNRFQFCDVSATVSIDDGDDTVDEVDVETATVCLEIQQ
# [3] = biological target: Sialic acid-binding Ig-like lectin 9 (Homo sapiens) (UniProt Q9Y336); assay: Hs-Siglec9 ALPHAscreen SOP 20170721; conditions: 10 µM
# Sialic acid-binding Ig-like lectin 9 (Homo sapiens), sequence (Q9Y336 whole entry): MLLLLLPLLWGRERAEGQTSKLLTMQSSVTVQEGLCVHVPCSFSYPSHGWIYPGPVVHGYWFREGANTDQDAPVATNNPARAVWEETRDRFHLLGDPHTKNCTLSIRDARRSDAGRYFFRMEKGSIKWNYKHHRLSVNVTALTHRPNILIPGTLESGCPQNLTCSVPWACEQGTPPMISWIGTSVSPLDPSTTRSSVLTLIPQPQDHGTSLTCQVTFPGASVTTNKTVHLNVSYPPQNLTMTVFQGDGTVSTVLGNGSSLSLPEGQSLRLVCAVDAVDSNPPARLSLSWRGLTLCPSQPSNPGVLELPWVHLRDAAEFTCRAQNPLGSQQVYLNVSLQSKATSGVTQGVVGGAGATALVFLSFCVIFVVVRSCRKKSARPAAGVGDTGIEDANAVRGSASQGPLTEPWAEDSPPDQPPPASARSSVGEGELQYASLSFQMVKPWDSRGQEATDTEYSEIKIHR
# Trypanosoma cruzi = assay: Trypanosoma cruzi phosphomannomutase and mannose-1-phosphate guanylyltransferase assay; format: functional; conditions: 10 µM
# [4] = biological target: T2, Arginase-2, mitochondrial (Homo sapiens) (UniProt P78540); assay: in vitro enzyme assay to detect the production of urea directly proportional to the activity of Arginase II; format: functional; conditions: 33.3 µM; also: in the data most compounds retested in dose-response had high values
# T2 sequence (whole entry): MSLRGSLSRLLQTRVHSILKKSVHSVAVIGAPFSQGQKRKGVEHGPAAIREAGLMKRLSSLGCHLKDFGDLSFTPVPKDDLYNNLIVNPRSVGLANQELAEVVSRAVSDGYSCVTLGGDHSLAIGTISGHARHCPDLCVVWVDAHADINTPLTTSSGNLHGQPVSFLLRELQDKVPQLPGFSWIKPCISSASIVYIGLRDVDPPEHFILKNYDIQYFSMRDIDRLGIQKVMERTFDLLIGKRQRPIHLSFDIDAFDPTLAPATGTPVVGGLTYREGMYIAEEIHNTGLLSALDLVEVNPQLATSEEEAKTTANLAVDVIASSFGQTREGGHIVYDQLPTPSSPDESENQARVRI
# [5] = biological target: T3, Proteasome subunit beta (Trypanosoma cruzi) (UniProt O96673); assay: Trypanosoma cruzi proteasome chymotrypsin-like activity (TcProtChymo) assay.; also: in the data most compounds retested in dose-response had high values; format: functional; conditions: 9.37 µM
# T3 sequence (whole entry): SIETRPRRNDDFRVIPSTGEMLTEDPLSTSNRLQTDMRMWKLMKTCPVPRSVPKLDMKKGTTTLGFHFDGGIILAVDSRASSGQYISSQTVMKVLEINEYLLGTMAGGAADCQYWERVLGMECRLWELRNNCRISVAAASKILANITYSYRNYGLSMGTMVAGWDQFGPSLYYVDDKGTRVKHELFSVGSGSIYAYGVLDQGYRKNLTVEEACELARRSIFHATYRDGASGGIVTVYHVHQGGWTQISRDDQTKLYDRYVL
# Homo sapiens = organism: Homo sapiens; assay: To identify inhibition of the IFN signalling (Jak-Stat) pathway via expression of an eGFP reporter gene under the control of an IFN-stimulated response element (ISRE) containing MxA promoter.; format: functional; conditions: 30 µM
# [6] = biological target: T4, Tyrosyl-tRNA synthetase, putative (Trypanosoma cruzi (strain CL Brener)) (UniProt Q4DSP6); assay: Trypanosoma cruzi tyrosyl tRNA synthetase (TcYRS) _High Tyrosine SOP; format: functional; conditions: 30 µM; also: in the data most compounds retested in dose-response had high values
# T4 sequence (whole entry): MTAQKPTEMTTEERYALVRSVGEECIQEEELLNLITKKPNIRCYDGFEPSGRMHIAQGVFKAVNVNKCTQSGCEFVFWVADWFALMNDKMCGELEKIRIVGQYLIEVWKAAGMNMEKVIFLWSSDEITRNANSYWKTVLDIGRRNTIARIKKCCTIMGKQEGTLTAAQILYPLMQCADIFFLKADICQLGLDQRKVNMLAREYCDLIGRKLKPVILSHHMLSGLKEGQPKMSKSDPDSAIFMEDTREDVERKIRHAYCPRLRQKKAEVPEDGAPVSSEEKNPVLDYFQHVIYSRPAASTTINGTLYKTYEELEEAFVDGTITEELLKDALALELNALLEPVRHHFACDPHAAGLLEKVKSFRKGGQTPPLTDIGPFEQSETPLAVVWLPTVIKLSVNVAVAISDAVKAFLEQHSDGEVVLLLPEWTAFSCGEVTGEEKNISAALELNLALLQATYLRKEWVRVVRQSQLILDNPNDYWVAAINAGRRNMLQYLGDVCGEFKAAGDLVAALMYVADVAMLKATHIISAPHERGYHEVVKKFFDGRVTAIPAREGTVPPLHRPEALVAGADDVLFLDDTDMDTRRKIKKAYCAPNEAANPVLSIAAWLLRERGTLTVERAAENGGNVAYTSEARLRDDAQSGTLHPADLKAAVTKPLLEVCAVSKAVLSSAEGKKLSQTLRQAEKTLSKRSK
# [7] = biological target: T4, Tyrosyl-tRNA synthetase, putative (Trypanosoma cruzi (strain CL Brener)); assay: Trypanosoma cruzi tyrosyl tRNA synthetase (TcYRS) SOP; format: functional; conditions: 30 µM
# [8] = biological target: Chromo domain-containing protein 1 (Saccharomyces cerevisiae (strain ATCC 204508 / S288c) (Baker's yeast)) (UniProt P32657); assay: ScCHD-1 Enzyme Inhibition Assay; format: functional; conditions: 30 µM; also: in the data most compounds retested in dose-response had high values
# Chromo domain-containing protein 1 (Saccharomyces cerevisiae (strain ATCC 204508 / S288c) (Baker's yeast)), sequence (P32657 whole entry, the tested form may be a part): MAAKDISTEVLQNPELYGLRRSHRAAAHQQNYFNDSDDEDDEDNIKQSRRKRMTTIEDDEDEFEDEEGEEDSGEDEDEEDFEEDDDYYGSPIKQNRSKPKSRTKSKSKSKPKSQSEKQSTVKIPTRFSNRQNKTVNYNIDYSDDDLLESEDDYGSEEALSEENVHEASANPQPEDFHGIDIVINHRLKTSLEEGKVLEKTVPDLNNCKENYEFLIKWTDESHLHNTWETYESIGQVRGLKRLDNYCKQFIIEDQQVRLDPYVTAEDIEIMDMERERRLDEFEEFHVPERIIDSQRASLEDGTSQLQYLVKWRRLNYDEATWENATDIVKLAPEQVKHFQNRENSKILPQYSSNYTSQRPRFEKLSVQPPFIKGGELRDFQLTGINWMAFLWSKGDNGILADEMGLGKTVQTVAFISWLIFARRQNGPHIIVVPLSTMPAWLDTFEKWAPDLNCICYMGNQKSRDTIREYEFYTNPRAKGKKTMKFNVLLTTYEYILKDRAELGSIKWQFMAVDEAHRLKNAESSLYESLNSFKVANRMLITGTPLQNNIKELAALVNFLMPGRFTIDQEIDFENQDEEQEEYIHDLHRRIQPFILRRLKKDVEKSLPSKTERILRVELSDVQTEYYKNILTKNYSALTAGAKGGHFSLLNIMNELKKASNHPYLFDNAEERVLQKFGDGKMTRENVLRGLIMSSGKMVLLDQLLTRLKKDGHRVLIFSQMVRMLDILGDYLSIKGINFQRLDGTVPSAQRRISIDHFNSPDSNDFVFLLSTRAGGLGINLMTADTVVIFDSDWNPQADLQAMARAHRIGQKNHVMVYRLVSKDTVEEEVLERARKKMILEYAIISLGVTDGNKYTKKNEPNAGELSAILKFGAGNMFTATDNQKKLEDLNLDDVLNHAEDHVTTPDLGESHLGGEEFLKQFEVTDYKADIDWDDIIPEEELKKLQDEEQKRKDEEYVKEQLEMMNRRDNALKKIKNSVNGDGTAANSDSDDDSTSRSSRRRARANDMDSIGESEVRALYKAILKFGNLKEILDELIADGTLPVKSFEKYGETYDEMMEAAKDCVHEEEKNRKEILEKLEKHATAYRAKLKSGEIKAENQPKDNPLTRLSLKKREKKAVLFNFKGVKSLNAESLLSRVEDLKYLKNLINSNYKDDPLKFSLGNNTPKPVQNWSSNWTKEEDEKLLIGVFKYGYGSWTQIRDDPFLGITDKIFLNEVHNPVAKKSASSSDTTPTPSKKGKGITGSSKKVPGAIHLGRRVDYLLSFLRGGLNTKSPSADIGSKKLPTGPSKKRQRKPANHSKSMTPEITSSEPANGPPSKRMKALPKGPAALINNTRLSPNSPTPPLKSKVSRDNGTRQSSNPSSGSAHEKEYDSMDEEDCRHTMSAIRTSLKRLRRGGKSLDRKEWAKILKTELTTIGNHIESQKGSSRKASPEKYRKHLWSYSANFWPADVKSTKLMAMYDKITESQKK
Structure (SMILES),Percent Effect [1] [%],Percent Effect [2] [%],Percent Effect [3] [%],Percent Effect (Trypanosoma cruzi) [%],Percent Effect [4] [%],Percent Effect [5] [%],Percent Effect (Homo sapiens) [%],Percent Effect [6] [%],Percent Effect [7] [%],Percent Effect [8] [%]
CN(CCNC(=O)c1scnc1Cl)c1ccccc1,-1.49,10.7,-1.26,-8.23,3.99,19.9,20,1.58,10.3,-6.98
Cc1nn2cccnc2c1C(=O)N1CCCC(n2ccnc2)C1 (stereo not given),0.231,13.3,-7.92,-2.21,0,8.23,2.09,3.68,12.8,-11.1
CCn1cc(NC(=O)NCc2ccc3c(c2)OCCO3)cn1,-3.41,20.8,4.42,-2.98,4.3,7.37,12.6,11.8,21.2,-7.59
Cc1ccc(OCCC(=O)N2CCN(c3cnccn3)CC2)cc1C,1.26,13,-2.1,-5.78,3.48,14.9,16.1,6.86,18.8,-6.5
CCn1ncnc1C1CC(=O)NCc2nc3ccccn3c21 (stereo not given),-7.68,10.8,16.9,6.11,10.8,4.62,14.8,5.85,9.76,84
CCC1c2ccsc2CCN1C(=O)NCc1ccccn1 (stereo not given),-3.49,20.5,-10.3,4.6,4.1,10.2,10.8,5.26,22.9,-7.76
O=C(COc1ccc2c(c1)CCC2)NS(=O)(=O)c1cncc(Br)c1,-2.61,2.56,1.99,9.3,-3.28,3.33,7.32,-3.35,1.21,1.12
CC(C)n1ccnc1CN1CCCN(C(=O)c2cccnc2O)CC1,-4.65,15.4,-20.6,5.54,1.64,14.9,-7.69,10.1,22.9,-5.81
Cc1n[nH]c(=O)c2c(NC(=O)CN3CCC(O)CC3)oc(C)c12,-1.08,10.3,-12.1,-8.17,0.41,19.4,21.8,4.31,10.8,-5.11
CN(C)S(=O)(=O)N1CCN(c2ccnc(N3CCCC3)n2)CC1,-3.6,-2.7,-0.53,3.01,-1.75,8.39,-13.3,3.72,4.88,-0.866
COc1cccc(OCC2CCCN(C(C)=O)C2)c1 (stereo not given),-1.78,14.7,-3.67,-0.395,-3.1,25.4,8.14,2.12,15,-24.1
